Measured values as given in PubChem BioAssay AID493205 (National Center for Advancing Translational Sciences (NCATS), 2011).
The list shows a part of the results. Inconclusive results are not listed. Values without a mark were called inactive. Activity calls are given as the source filed them. The call rests on the fitted dose curve; in most records, active means well fitted inhibition curve with a large enough effect; inconclusive means small, poorly fitted or top-dose-only effect, or effect the other way; inactive means no such curve, though single readings can be large or run the other way.

Biological target: Muscleblind-like protein 1 (Homo sapiens) (UniProt Q9NR56)
Assay: qHTS Assay for Inhibitors of MBNL1-poly(CUG) RNA binding: Initial hit validation in AlphaScreen assay for MBNL1-(CUG)12 binding
Details: AlphaScreen MBNL1-His / biotin-(CUG)12 binding; series mostly up to 57.7 µM; activity, negative = inhibition: at the top concentration
Description: NIH Chemical Genomics Center [NCGC] NIH Molecular Libraries Probe Production Centers Network [MLPCN] MLPCN Grant: R03 MH087421-01 Assay Submitter (PI): Charles Thornton NCGC Assay Overview: Expanded CTG repeats in the 3' untranslated region of the DM protein kinase (DMPK) gene causes type I myotonic dystrophy (DM1). DM1 is a multi-systemic disease with a prevalence of 1/7000. Clinical features include myotonia, progressive muscle weakness and wasting, cardiac arrhythmia, insulin resistance, hypersomnolence, cataracts, and other symptoms. The pathogenic effect of expanded CTG repeats stems from deleterious effects of the mutant transcript. CUGexp mRNA accumulates in nuclear foci and sequesters proteins of the muscleblind family, of which MBNL1 is the most common family member in skeletal muscles. The binding interaction between MBNL1 and CUGexp tracts leads to deregulation of alternative splicing and is therefore a key molecular step in the pathogenesis of DM1. […]
NCGC Assay Protocol Summary: This is a proximity-based binding assay with MBNL1-His and Biotin-(CUG)12 RNA. […] The AC50 values were determined from concentration-response data modeled with the standard Hill equation Assay buffer: 20mM HEPES, 110mM KCl, 10mM NaCl, 2mM MgCl2, 2mM CaCl2, 5mM DTT, 0.1% BSA, 0.05% Tween 20 1536-well assay protocol for the MBNL1-(CUG)12 binding assay: (1) Add 2 ul/well 20nM MBNL1-His, 20nM Biotin-(CUG)12 (2) Add 23 nL compounds in DMSO solution. […] (3) Add 1 ul of Nickel-coated AlphaScreen acceptor beads (6.25 ng/ul final concentration) (4) Incubate 30 min at room temperature (5) Add 1 ul of Streptavidin-conjugated AlphaScreen donor beads (6.25 ng/ul final concentration) (6) Incubate 60 min at room temperature (7) Detect the assay plate in a EnVision plate reader (PerkinElmer) with AlphaScreen protocol Keywords: mytonic dystrophy type I, DM1, muscleblind like 1, MBNL1, CUG expansion, protein-RNA binding inhibitor, high throughput screening, MLSMR, MLSCN, NIH Roadmap, qHTS and NCGC

Sequence of Muscleblind-like protein 1 (Homo sapiens) (Q9NR56 whole entry, looked up): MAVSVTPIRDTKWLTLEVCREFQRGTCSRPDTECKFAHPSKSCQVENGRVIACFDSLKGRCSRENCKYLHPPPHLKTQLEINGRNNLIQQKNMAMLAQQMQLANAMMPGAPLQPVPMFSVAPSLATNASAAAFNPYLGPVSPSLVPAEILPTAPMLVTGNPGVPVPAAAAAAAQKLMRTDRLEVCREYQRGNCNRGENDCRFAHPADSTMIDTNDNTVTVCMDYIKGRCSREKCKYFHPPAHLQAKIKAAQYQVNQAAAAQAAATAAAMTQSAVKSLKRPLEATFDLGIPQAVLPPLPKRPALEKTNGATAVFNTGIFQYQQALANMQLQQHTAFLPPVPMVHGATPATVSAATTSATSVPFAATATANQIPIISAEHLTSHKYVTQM

Structure (SMILES) | Potency | activity, negative = inhibition [%]
CCOC(=O)c1c(C)[nH]c2c1-c1ccccc1C(=O)C2=O | 4.11 µM (active) | 
COc1cccc(NC(=O)Cn2cnc3sc(C)c(S(=O)(=O)N4CCN(C)CC4)c3c2=O)c1 |  | -4.19
COc1ccc(Cc2n[nH]c(=S)n2NC(=O)Nc2ccc(C)cc2)cc1 |  | -7.23
